The supplement of paper PMC8975748
Structures can show the parent of a compound that is named as a salt. ± gives the standard deviation of the averaged measurements.

Key:
[1] = test system: Saccharomyces cerevisiae BY4741 SeMeCo community; assay: z-score of prototroph abundance vs DMSO median; higher = larger share of this subpopulation than in DMSO controls; conditions: 10 µM; 24 h; SM minimal medium; subpopulation (auxotrophy): Prototroph
Method in brief: (§1)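 Four plasmids, each restoring a single auxotrophy and encoding a distinct fluorescent protein, were carried by a Saccharomyces cerevisiae BY4741 community. After overnight growth to OD600 1.0 and dilution to 0.3, 70 µl per well was grown for 24 h in minimal SM medium on 384-well plates acoustically predosed with library drugs at 10 µM final. Following paraformaldehyde fixation, automated confocal microscopy was used, with single-auxotroph fluorescent strains defining thresholds and autofluorescence correction. Subpopulation abundance was then scored as a z-score against the vehicle-well median.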

[2] = test system: Saccharomyces cerevisiae BY4741 SeMeCo community; assay: z-score of subpopulation abundance vs DMSO median, subpopulation auxotrophic for M; higher = larger share of this subpopulation than in DMSO controls; conditions: 10 µM; 24 h; SM minimal medium; subpopulation (auxotrophy): M
Method in brief: as §1

[3] = test system: Saccharomyces cerevisiae BY4741 SeMeCo community; assay: z-score of subpopulation abundance vs DMSO median, subpopulation auxotrophic for U; higher = larger share of this subpopulation than in DMSO controls; conditions: 10 µM; 24 h; SM minimal medium; subpopulation (auxotrophy): U
Method in brief: as §1

[4] = test system: Saccharomyces cerevisiae BY4741 SeMeCo community; assay: z-score of subpopulation abundance vs DMSO median, subpopulation auxotrophic for H; higher = larger share of this subpopulation than in DMSO controls; conditions: 10 µM; 24 h; SM minimal medium; subpopulation (auxotrophy): H
Method in brief: as §1

[5] = test system: Saccharomyces cerevisiae BY4741 SeMeCo community; assay: z-score of subpopulation abundance vs DMSO median, subpopulation auxotrophic for LU; higher = larger share of this subpopulation than in DMSO controls; conditions: 10 µM; 24 h; SM minimal medium; subpopulation (auxotrophy): LU
Method in brief: as §1

[6] = test system: Saccharomyces cerevisiae BY4741 SeMeCo community; assay: z-score of subpopulation abundance vs DMSO median, subpopulation auxotrophic for LM; higher = larger share of this subpopulation than in DMSO controls; conditions: 10 µM; 24 h; SM minimal medium; subpopulation (auxotrophy): LM
Method in brief: as §1

[7] = test system: Saccharomyces cerevisiae BY4741 SeMeCo community; assay: z-score of subpopulation abundance vs DMSO median, subpopulation auxotrophic for HM; higher = larger share of this subpopulation than in DMSO controls; conditions: 10 µM; 24 h; SM minimal medium; subpopulation (auxotrophy): HM
Method in brief: as §1

[8] = test system: Saccharomyces cerevisiae BY4741 SeMeCo community; assay: z-score of subpopulation abundance vs DMSO median, subpopulation auxotrophic for UM; higher = larger share of this subpopulation than in DMSO controls; conditions: 10 µM; 24 h; SM minimal medium; subpopulation (auxotrophy): UM
Method in brief: as §1

[9] = test system: Saccharomyces cerevisiae BY4741 SeMeCo community; assay: z-score of subpopulation abundance vs DMSO median, subpopulation auxotrophic for HL; higher = larger share of this subpopulation than in DMSO controls; conditions: 10 µM; 24 h; SM minimal medium; subpopulation (auxotrophy): HL
Method in brief: as §1

[10] = test system: Saccharomyces cerevisiae BY4741 SeMeCo community; assay: z-score of subpopulation abundance vs DMSO median, subpopulation auxotrophic for HLU; higher = larger share of this subpopulation than in DMSO controls; conditions: 10 µM; 24 h; SM minimal medium; subpopulation (auxotrophy): HLU
Method in brief: as §1

[11] = test system: Saccharomyces cerevisiae BY4741 SeMeCo community; assay: z-score of subpopulation abundance vs DMSO median, subpopulation auxotrophic for HLM; higher = larger share of this subpopulation than in DMSO controls; conditions: 10 µM; 24 h; SM minimal medium; subpopulation (auxotrophy): HLM
Method in brief: as §1

[12] = test system: Saccharomyces cerevisiae BY4741 SeMeCo community; assay: z-score of subpopulation abundance vs DMSO median, subpopulation auxotrophic for HUM; higher = larger share of this subpopulation than in DMSO controls; conditions: 10 µM; 24 h; SM minimal medium; subpopulation (auxotrophy): HUM
Method in brief: as §1

[13] = test system: Saccharomyces cerevisiae BY4741 SeMeCo community; assay: z-score of subpopulation abundance vs DMSO median, subpopulation auxotrophic for LUM; higher = larger share of this subpopulation than in DMSO controls; conditions: 10 µM; 24 h; SM minimal medium; subpopulation (auxotrophy): LUM
Method in brief: as §1

[14] = test system: Saccharomyces cerevisiae BY4741 SeMeCo community; assay: z-score of subpopulation abundance vs DMSO median, subpopulation auxotrophic for HLUM; higher = larger share of this subpopulation than in DMSO controls; conditions: 10 µM; 24 h; SM minimal medium; subpopulation (auxotrophy): HLUM
Method in brief: as §1

[15] = test system: Saccharomyces cerevisiae BY4741 SeMeCo community; assay: mean cell size (pixel area) (pixels); higher = larger cells; conditions: 10 µM; 24 h; SM minimal medium
Method in brief: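 In this assay, mean cell pixel area per well was obtained from automated confocal images of paraformaldehyde-fixed yeast analysed in Harmony. The cells were a Saccharomyces cerevisiae BY4741 community with four plasmids, each complementing one auxotrophy and carrying a fluorescent marker, grown for 24 h in SM medium with drug at a final 10 µM in 384-well plates. Values are averaged across 3 replicates. Same SeMeCo high-content imaging drug screen: Selleck FDA-approved drugs at 10 µM, 24 h in SM medium, 384-well plates, 3 replicates.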

[16] = test system: Saccharomyces cerevisiae BY4741 SeMeCo community; assay: z-score of subpopulation abundance vs DMSO median, subpopulation auxotrophic for HU; higher = larger share of this subpopulation than in DMSO controls; conditions: 10 µM; 24 h; SM minimal medium; subpopulation (auxotrophy): HU
Method in brief: as §1

[17] = test system: Saccharomyces cerevisiae BY4741 SeMeCo community; assay: z-score of subpopulation abundance vs DMSO median, subpopulation auxotrophic for L; higher = larger share of this subpopulation than in DMSO controls; conditions: 10 µM; 24 h; SM minimal medium; subpopulation (auxotrophy): L
Method in brief: as §1

| SMILES | z-score of prototroph abundance [1] | z-score of subpopulation abundance [2] | z-score of subpopulation abundance [3] | z-score of subpopulation abundance [4] | z-score of subpopulation abundance [5] | z-score of subpopulation abundance [6] | z-score of subpopulation abundance [7] | z-score of subpopulation abundance [8] | z-score of subpopulation abundance [9] | z-score of subpopulation abundance [10] | z-score of subpopulation abundance [11] | z-score of subpopulation abundance [12] | z-score of subpopulation abundance [13] | z-score of subpopulation abundance [14] | mean cell size [15] | z-score of subpopulation abundance [16] | z-score of subpopulation abundance [17] |
| --- | --- | --- | --- | --- | --- | --- | --- | --- | --- | --- | --- | --- | --- | --- | --- | --- | --- |
| Clc1ccc(C(Cn2ccnc2)OCc2ccc(Sc3ccccc3)cc2)c(Cl)c1 (stereo unspecified) [Fenticonazole Nitrate] | -13.4 | -13.8 | 4.22 | 25 | 4.88 | -5.38 | -6.61 | -3.35 | 62.4 | 14.8 | 30.4 | 4.77 | -1.04 | 109 | – | – | – |
| CO/N=C(\C(=O)N[C@@H]1C(=O)N2C(C(=O)O)=C(CSc3nc(C)c(CC(=O)O)s3)CS[C@H]12)c1csc(N)n1 [Cefodizime Sodium] | 0.26 | -0.97 | 0.88 | -0.25 | 0.22 | -1.04 | -0.46 | 0.34 | -0.84 | -1.16 | -1.07 | -0.09 | -0.74 | -0.81 | 12.4 ± 0.13 | – | – |
| COc1ccc(C2CNC(=O)C2)cc1OC1CCCC1 (stereo not drawn) [S- (+)-Rolipram] | 1.36 | -0.3 | -0.01 | -0.73 | -0.96 | -0.87 | -0.72 | -1.18 | -0.58 | -1.07 | -0.94 | -0.99 | -1.24 | -1.15 | – | -0.33 | – |
| CCOC(=O)CCC(=O)O[C@H]1[C@H](O[C@@H]2[C@@H](C)[C@H](O[C@H]3C[C@@](C)(OC)[C@@H](O)[C@H](C)O3)[C@@H](C)C(=O)O[C@H](CC)[C@@](C)(O)[C@H](O)[C@@H](C)C(=O)[C@H](C)C[C@@]2(C)O)O[C@H](C)C[C@@H]1N(C)C [Erythromycin Ethylsuccinate] | -2.21 | 1.39 | -0.67 | 1.99 | – | – | 3.14 | -0.31 | 3.1 | 1.44 | 2.71 | 1.68 | 2.68 | 0.83 | 12.4 ± 0.15 | 0.76 | 2.32 |
| CN(C)CCCN1c2ccccc2Sc2ccc(Cl)cc21 [Chlorpromazine HCl] | -0.29 | 0.41 | – | – | – | 0.96 | 0.19 | 0.5 | -0.55 | -0.85 | 0.11 | 0.9 | – | 0.29 | 12.3 ± 0.24 | -0.02 | -0.35 |
| C[C@H]1COc2c(N3CCN(C)CC3)c(F)cc3c(=O)c(C(=O)O)cn1c23 [Levofloxacin] | 1.06 | 0 | -0.46 | -0.42 | – | -0.53 | -0.49 | -0.89 | -0.59 | -0.56 | -1.03 | -0.88 | -1.11 | -0.96 | – | -0.62 | -0.45 |
| C[C@H]1O[C@@H](O[C@H]2[C@@H](O)C[C@H](O[C@H]3[C@@H](O)C[C@H](O[C@H]4CC[C@@]5(C)[C@H](CC[C@@H]6[C@@H]5C[C@@H](O)[C@]5(C)[C@@H](C7=CC(=O)OC7)CC[C@]65O)C4)O[C@@H]3C)O[C@@H]2C)C[C@H](O)[C@@H]1O [Digoxin] | – | -1.12 | 0.17 | 0.21 | – | -0.41 | -0.55 | -0.69 | -0.11 | -0.03 | -0.7 | -0.77 | -0.61 | -0.34 | – | 0.8 | -0.7 |
| COc1ccc2c3c1O[C@H]1C[C@@H](O)C=C[C@@]31CCN(C)C2 [Galanthamine] | -1.09 | 1.21 | -0.51 | 0.83 | – | – | – | 0.1 | 0.83 | 1.67 | 1.04 | 1.27 | 1.02 | 1.34 | 12.47 ± 0.052 | 0.48 | 0.78 |
| C#C[C@]1(O)CC[C@H]2[C@@H]3CCc4cc(OC5CCCC5)ccc4[C@H]3CC[C@@]21C [Quinestrol] | -0.35 | 0.32 | – | 0.33 | – | -0.07 | 0.17 | -0.33 | 0.28 | 0.72 | 0.37 | 0.52 | 0.36 | 0.63 | – | – | 1.42 |
| CC(C(=O)O)c1ccc2c(c1)Cc1cccnc1O2 (stereo unspecified) [Pranoprofen] | – | -0.49 | 0.43 | -0.08 | – | -0.7 | 0.14 | -0.93 | -0.22 | -0.3 | 0.61 | 0.27 | -0.12 | -0.06 | – | 0.43 | -0.28 |
| CN[C@@H]1[C@@H](O)[C@@H](O[C@@H]2[C@@H](O)[C@H](O[C@H]3O[C@H](CN)[C@@H](O)[C@H](O)[C@H]3O)[C@@H](N)C[C@H]2NC(=O)[C@@H](O)CN)OC[C@]1(C)O [Isepamicin Sulphate] | – | 0 | 1.4 | -0.38 | – | -0.22 | -0.49 | – | -1.07 | -0.42 | -0.7 | 0.82 | – | – | 12.1 ± 0.21 | 1.15 | -1.49 |
| Cc1[nH]cnc1CN1CCc2c(c3ccccc3n2C)C1=O [Alosetron Hydrochloride] | -0.91 | 0.38 | 1.4 | -0.22 | – | – | 0.69 | 0.96 | 0 | -0.13 | 0.08 | 0.46 | -0.03 | 1.5 | 12 ± 0.2 | 0.97 | 0.02 |
| COc1ccc2[nH]c([S+]([O-])Cc3ncc(C)c(OC)c3C)nc2c1 (stereo unspecified) [Omeprazole] | -0.07 | -0.74 | -1.23 | 1.65 | – | 0.56 | – | -0.94 | 2.48 | 1.91 | -0.19 | -0.34 | 0.62 | -0.03 | 12.3 ± 0.19 | – | 1.33 |
| CC1=C(C(=O)OC(C)C)C(c2cccc([N+](=O)[O-])c2)C(C(=O)OC2CN(C(c3ccccc3)c3ccccc3)C2)=C(N)N1 (stereo unspecified) [Azelnidipine] | -0.48 | -0.27 | 0.39 | 0.22 | – | – | 0.77 | 0.01 | -0.34 | -0.12 | 0.09 | 0.26 | 0.01 | -0.49 | 12.5 ± 0.34 | – | -0.9 |
| CO/N=C(\C(=O)N[C@@H]1C(=O)N2C(C(=O)O)=CCS[C@H]12)c1csc(N)n1 [Ceftizoxime] | 0.78 | 0.26 | -0.63 | -0.86 | – | -0.02 | – | – | -0.85 | -1.12 | -0.37 | -1.23 | -0.44 | -0.49 | 12.47 ± 0.084 | -0.76 | -0.19 |
